According to the supplement of paper PMC11732987, “Enantioselective OTUD7B fragment discovery through chemoproteomics screening and high-throughput optimisation” (Communications Chemistry, 2025):

Tests used:
Test in all cases: log2 ratio of Biotin-Ahx-Ub-VS probe labelling (fragment/DMSO); higher = less target engagement (more negative = stronger competition), active = hit call of the paper (q ≤ 0.05, log2 ratio ≤ -1)
Conditions in all cases: compound concentration: 200 uM; treatment time: 3 h
USP34 = USP34 (UniProt Q70CQ2)
USP34, sequence (Q70CQ2 whole entry, the tested form may be a part): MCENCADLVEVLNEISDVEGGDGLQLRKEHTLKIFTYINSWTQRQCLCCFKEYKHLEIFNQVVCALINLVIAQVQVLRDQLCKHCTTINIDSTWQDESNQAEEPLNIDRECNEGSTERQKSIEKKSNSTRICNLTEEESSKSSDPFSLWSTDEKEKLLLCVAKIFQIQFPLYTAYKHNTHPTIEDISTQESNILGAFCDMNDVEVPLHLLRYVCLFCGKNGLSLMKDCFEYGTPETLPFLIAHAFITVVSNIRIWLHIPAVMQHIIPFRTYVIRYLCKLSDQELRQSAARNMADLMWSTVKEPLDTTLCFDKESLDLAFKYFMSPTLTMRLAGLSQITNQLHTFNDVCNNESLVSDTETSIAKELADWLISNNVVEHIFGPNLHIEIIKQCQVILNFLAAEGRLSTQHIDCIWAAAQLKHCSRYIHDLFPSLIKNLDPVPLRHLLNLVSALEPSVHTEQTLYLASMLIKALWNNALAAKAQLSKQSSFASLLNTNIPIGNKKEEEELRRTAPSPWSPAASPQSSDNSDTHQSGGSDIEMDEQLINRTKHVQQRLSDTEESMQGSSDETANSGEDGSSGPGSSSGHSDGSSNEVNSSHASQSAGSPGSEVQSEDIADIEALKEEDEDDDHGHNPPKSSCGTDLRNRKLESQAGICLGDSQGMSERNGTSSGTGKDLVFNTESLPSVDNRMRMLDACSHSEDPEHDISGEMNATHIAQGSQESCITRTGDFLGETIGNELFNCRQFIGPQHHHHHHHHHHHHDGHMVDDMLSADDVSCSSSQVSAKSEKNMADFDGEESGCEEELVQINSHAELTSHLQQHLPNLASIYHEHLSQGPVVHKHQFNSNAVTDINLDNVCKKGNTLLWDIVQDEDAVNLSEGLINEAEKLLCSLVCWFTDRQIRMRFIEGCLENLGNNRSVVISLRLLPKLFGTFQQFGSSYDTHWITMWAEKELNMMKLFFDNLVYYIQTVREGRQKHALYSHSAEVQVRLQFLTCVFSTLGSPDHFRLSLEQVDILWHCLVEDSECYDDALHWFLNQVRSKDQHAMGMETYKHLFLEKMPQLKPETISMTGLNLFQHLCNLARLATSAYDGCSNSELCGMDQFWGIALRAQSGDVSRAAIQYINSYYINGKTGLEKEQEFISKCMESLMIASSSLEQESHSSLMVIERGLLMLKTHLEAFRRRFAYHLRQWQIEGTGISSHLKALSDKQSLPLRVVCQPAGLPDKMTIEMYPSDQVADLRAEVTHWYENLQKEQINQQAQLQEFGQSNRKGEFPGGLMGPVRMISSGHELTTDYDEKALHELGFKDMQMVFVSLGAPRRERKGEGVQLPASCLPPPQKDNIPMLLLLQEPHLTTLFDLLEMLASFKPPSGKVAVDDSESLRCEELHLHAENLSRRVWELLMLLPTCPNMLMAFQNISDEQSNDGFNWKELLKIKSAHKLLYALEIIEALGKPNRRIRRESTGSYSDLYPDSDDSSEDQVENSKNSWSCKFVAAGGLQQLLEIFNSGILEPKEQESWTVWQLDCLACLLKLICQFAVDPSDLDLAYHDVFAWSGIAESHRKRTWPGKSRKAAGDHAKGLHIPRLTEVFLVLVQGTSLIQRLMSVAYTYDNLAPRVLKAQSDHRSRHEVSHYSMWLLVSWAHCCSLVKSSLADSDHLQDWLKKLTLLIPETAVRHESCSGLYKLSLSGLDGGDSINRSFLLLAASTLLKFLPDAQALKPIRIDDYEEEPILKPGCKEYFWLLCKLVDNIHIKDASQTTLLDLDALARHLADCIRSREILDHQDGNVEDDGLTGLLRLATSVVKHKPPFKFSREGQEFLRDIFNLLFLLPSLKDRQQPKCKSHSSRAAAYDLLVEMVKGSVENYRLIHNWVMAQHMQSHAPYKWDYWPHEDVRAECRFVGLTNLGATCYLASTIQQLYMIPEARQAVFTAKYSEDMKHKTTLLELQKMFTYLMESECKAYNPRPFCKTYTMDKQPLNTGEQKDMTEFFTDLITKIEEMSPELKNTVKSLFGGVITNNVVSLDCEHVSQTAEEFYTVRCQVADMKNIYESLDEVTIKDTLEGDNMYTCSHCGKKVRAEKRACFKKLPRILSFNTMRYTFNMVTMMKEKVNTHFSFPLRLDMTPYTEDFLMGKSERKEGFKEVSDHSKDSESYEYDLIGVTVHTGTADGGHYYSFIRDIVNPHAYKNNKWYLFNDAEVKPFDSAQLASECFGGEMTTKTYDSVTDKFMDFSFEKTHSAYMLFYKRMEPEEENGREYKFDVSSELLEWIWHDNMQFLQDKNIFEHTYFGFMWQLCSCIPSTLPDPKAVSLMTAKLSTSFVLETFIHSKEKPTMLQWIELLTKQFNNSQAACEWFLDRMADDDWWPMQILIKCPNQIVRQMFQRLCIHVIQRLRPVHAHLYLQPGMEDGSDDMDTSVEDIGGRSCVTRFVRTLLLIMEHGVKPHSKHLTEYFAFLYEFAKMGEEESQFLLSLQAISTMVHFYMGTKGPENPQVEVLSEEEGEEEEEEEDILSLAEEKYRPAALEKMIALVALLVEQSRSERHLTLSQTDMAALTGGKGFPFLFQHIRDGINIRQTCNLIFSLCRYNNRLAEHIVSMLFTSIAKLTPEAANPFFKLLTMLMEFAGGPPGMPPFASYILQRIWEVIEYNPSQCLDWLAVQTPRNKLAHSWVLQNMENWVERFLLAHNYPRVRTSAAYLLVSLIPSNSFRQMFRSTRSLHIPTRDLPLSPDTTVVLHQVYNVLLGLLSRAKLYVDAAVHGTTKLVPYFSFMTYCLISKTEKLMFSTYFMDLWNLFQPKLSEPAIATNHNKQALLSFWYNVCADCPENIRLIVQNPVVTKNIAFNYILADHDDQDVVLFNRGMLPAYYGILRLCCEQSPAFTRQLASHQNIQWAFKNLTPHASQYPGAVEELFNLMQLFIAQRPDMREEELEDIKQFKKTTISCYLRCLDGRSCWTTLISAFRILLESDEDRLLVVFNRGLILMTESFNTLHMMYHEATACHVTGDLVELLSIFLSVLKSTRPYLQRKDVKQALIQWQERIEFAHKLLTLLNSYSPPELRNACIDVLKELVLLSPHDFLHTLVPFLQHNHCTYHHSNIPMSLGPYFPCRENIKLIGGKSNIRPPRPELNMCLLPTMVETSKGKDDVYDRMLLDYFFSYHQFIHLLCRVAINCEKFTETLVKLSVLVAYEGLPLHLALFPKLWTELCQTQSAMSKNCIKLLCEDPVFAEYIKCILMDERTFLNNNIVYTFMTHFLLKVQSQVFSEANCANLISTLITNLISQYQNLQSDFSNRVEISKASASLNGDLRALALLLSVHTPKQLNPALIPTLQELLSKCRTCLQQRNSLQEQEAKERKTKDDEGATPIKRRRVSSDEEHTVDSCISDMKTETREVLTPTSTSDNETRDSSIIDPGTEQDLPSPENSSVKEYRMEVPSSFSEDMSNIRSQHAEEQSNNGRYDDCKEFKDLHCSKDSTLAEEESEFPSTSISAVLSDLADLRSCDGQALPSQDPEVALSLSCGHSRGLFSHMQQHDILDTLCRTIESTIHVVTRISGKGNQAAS
Summary of the method: (§1)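 HEK293T lysate, 495 µg per sample in Tris/CHAPS/IGEPAL buffer with protease inhibitors, was treated in triplicate with fragment at 200 µM or vehicle for 3 h and then with Biotin-Ahx-Ub-VS at 0.5 µM final for 1 h. Labelled DUBs were NeutrAvidin-enriched, digested with LysC and trypsin, and run by diaPASEF LC-MS/MS. Spectronaut label-free quantities were global-median-normalised, and values are average log2 fragment/vehicle ratios by unpaired t-test on proteins with ≥2 unique peptides.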

USP36 = target: T1, USP36 (UniProt Q9P275)
T1 sequence (whole entry): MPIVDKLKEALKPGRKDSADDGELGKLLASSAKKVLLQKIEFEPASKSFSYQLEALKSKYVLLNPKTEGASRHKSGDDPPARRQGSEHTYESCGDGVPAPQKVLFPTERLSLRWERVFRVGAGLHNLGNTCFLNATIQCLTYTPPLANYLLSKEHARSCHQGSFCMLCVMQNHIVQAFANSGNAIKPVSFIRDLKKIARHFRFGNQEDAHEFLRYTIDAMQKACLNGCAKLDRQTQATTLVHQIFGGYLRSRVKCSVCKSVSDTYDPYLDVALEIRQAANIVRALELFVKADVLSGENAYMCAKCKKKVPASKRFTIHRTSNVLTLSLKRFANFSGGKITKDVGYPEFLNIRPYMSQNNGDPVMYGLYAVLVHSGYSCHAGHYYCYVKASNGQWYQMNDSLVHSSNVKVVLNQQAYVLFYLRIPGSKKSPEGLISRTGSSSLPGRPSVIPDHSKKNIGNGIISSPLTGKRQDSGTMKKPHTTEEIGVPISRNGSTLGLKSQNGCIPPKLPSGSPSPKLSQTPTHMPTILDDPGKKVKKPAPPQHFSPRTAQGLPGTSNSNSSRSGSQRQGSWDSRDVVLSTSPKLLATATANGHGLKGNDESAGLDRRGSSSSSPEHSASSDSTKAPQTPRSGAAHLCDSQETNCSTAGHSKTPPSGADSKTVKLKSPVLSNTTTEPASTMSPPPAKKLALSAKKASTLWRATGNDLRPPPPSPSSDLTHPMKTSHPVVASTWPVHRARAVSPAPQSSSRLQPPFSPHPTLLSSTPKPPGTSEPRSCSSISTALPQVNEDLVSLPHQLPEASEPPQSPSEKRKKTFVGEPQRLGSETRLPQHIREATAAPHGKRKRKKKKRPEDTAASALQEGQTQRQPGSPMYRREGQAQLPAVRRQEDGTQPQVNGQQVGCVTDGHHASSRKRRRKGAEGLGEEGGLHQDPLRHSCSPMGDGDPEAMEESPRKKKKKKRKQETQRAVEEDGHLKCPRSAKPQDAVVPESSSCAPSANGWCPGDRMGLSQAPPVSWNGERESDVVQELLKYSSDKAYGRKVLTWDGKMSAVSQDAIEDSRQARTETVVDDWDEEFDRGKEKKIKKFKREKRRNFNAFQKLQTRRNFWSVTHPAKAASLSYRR
Summary of the method: as §1

USP38 = target: T2, USP38 (UniProt Q8NB14)
T2 sequence (whole entry): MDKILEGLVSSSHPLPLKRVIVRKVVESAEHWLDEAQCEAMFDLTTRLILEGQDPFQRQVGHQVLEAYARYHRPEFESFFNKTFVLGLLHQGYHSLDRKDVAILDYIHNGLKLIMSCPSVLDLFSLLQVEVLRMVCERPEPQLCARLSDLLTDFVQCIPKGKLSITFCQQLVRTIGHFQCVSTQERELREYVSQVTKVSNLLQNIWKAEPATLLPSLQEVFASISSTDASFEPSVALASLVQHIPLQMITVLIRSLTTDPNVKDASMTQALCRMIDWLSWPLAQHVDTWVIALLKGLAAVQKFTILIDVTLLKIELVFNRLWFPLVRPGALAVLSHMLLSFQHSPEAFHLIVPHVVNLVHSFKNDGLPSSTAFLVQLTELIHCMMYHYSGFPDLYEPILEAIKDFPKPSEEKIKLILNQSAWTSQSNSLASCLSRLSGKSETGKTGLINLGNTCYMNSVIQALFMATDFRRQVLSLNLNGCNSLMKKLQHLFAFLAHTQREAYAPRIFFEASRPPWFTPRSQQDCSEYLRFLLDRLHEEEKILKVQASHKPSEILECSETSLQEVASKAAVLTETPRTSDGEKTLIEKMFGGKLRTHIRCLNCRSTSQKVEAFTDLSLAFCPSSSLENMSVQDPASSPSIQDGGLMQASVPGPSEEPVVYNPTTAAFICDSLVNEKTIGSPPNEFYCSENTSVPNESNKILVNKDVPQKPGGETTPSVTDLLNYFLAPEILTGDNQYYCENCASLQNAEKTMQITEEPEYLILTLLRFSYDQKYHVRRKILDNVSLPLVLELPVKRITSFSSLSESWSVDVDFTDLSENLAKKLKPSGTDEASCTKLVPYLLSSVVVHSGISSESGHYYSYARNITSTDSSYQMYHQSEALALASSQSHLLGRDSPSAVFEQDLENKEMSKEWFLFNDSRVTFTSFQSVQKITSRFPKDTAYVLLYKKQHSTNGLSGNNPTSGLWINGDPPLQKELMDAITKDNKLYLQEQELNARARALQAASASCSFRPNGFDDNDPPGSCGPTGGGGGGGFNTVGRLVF
Summary of the method: as §1

USP39 = target: T3, USP39 (UniProt Q53GS9)
T3 sequence (whole entry): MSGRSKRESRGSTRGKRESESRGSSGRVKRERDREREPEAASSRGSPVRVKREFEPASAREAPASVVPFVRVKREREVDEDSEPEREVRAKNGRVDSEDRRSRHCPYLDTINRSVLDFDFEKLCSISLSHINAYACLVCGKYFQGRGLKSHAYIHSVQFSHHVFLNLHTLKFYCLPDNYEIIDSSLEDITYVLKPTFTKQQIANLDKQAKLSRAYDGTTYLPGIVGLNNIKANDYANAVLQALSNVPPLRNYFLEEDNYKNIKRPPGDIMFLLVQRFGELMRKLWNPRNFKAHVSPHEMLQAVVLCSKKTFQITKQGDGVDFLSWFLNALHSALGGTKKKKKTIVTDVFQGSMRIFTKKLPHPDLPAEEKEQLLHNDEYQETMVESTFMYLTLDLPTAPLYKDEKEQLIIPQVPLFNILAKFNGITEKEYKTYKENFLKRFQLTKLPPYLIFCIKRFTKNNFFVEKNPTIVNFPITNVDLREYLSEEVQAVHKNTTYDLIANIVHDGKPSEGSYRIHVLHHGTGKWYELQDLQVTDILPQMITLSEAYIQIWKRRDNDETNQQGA
Summary of the method: as §1

USP4 = target: T4, USP4 (UniProt Q13107)
T4 sequence (whole entry): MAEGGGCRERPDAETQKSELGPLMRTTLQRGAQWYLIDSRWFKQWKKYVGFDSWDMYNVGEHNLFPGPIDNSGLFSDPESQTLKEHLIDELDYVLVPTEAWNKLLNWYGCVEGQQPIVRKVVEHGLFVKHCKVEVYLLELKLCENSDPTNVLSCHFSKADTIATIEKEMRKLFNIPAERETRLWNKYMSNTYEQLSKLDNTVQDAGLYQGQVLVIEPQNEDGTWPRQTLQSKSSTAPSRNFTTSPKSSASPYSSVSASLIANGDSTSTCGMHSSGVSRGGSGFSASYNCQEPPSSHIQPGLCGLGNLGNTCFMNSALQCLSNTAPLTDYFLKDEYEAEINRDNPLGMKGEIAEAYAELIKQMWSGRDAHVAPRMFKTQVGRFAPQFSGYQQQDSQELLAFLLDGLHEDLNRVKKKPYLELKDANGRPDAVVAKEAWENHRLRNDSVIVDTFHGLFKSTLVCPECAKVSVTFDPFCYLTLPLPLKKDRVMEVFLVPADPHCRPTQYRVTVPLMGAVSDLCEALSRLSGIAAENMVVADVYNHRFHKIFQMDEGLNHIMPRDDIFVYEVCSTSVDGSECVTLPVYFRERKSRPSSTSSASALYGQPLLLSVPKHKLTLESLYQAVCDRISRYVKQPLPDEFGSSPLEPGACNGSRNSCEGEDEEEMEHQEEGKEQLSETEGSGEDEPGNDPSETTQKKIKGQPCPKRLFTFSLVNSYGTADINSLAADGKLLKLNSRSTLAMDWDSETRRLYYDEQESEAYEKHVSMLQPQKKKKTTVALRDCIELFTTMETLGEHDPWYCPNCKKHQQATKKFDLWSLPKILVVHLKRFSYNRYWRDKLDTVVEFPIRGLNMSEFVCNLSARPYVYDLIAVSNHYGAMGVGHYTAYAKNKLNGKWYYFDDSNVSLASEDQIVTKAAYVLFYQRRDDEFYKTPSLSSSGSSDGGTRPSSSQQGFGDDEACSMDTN
Summary of the method: as §1

Measured: log2 ratio of Biotin-Ahx-Ub-VS probe labelling

Cl.O=C(CCl)N1CCn2cncc2C1
inactive: USP34 -0.401 | USP36 -0.24 | USP38 -0.142 | USP39 -0.167 | USP4 -0.285
